Screens deposited in PubChem BioAssay by National Center for Advancing Translational Sciences (NCATS).
Sampled rows, rich in hits. Any-hit rate of the full collection: about 7.6%.
Tau filament bind: qHTS Assay for Tau Filament Binding | Microtubule-associated protein tau (Homo sapiens), P10636 | recombinant tau filaments, thioflavin S fluorescence, 15 h; filaments grown with octadecylsulfate alongside compound | Potency, µM (highest dose often 57.1 µM), for the others: at the top dose activity change, negative = inhibition | 2% of 71,000 active | AID 596, 2007;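 note: % is set by controls: 0 for no effect and ±100 for the full control effect; actives lower thioflavin S fluorescence by blocking filaments or displacing dye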
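His-tagged recombinant human tau (exons 2, 3 and 10 included), 1 uM, was induced to fibrillize by 30 uM sodium octadecylsulfate with compound present. After 15 h at 37 C, thioflavine S fluorescence (ex 450, em 510 nm) was read.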
HEK293 cAMP ctrl: qHTS Assay for Agonists of the Thyroid Stimulating Hormone Receptor: Activators of Intracellular cAMP Concentrations in Parental HEK 293. parental HEK293 CNG cAMP sensor, membrane potential fluorescence. Potency, µM (doses to about 57.1 µM), without a hit: at the highest dose activation, actives largely listed as activators. 2.5% of 73,000 active. AID 938, 2007; note: % of control where 0% means no effect; nearly all actives have a fitted effect of over 55% in size
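Parental HEK 293 cells stably expressing a cAMP-gated CNG channel were loaded with membrane potential dye containing 100 uM RO 20-1724 for 60 min. Compound added for 30 min; depolarization read as fluorescence intensity at 590 nm.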
CRE-bla Fsk: Cell signaling CRE-BLA (Fsk stim). CHO CRE-bla reporter (cAMP response element driving beta-lactamase), forskolin EC10, beta-lactamase ratio. Potency, µM (top dose mostly 38.2 µM), without a hit: top-dose activity change, negative = inhibition, actives largely listed as activators. 2.5% of 71,000 active; active = well fitted activation curve with a large enough effect in the signal ratio, with a control signal flat, not every such curve was filed as active; inconclusive = small, poorly fitted or top-dose-only effect, or effect the other way, or a change in a side signal; the % refers to the signal ratio; note: % of control where 0% means no effect
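The 460nm/530nm emission ratio after CCF4 loading defined %Activity, from which AC50 values were obtained. CRE-bla CHO cells received compound dilution series together with an EC10 level of NKH 477 for 3 hours at 37 degrees Celsius.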
ERK AVP inh: qHTS Assay for Inhibitors of the ERK Signaling Pathway using a Homogeneous Screening Assay | HEK293-V1b, vasopressin-stimulated pERK AlphaScreen | Potency, µM (top dose mostly 57.5 µM), for the others: at the top dose activity, negative = inhibition, actives largely listed as inhibitors | 0.99% of 72,000 active | AID 995, 2007; note: % is set by controls: 0 for no effect and ±100 for the full control effect; nearly all actives have a fitted effect of over 55% in size
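HEK293 cells stably expressing V1b receptor, preincubated 30 min at 37 °C with compound, then stimulated 5 min with 25 nM vasopressin. Phospho-ERK by AlphaScreen SureFire after 5 h RT; normalized to DMSO and vasopressin; AC50 by Hill fit.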
TSHR ag: qHTS Assay for Agonists of the Thyroid Stimulating Hormone Receptor; AID 926, 2007; HEK293-CNG-TSHR cells (CNG channel as cAMP sensor), membrane potential dye, cAMP; Thyrotropin receptor (Homo sapiens), P16473; Potency, µM (doses to about 57.1 µM), for the others: at the top dose activation, most hits filed as activators; 0.48% of 73,000 active; active = well fitted activation curve with a large enough effect in the main read-out, with a control signal flat, not every such curve was filed as active; inconclusive = small, poorly fitted or top-dose-only effect, or a change in a side signal; inactive = no such curve, though single readings can be large or run the other way; % of control where 0% means no effect;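 note: the control signal comes from parental cells without the receptor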
Target sequence (P16473 whole entry, looked up): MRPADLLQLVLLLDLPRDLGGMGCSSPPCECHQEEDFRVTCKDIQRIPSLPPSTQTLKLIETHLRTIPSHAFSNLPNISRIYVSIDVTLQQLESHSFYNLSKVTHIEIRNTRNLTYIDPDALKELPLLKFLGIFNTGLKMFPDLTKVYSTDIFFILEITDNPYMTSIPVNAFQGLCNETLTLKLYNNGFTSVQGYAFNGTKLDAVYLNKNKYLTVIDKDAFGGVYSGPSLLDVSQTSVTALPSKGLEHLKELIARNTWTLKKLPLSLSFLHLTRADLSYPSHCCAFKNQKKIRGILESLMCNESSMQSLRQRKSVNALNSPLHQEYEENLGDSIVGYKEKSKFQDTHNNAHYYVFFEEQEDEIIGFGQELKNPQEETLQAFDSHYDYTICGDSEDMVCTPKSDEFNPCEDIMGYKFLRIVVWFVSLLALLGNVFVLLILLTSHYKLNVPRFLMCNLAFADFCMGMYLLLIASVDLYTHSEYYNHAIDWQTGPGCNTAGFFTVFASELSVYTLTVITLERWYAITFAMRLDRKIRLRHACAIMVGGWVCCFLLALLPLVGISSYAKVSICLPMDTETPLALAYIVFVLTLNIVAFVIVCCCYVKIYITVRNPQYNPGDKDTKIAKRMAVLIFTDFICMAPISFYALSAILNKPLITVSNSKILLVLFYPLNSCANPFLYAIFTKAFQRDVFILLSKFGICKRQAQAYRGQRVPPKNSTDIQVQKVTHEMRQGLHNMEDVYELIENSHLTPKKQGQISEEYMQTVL
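cAMP rise detected as CNG-channel membrane depolarization by fluorescent dye (emission 590 nm), 30 min after compound, following 60 min dye loading containing 100 uM RO 20-1724 at room temperature. Cells: TSHR/CNG HEK 293, with parental CNG HEK 293 as control.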
Active calls of the source: *; ? = inconclusive; nt = no result given; [ ] = dose if it differs, or a comment. Unless noted, calls come from the whole dose curve; as a rule, active = well fitted curve in the direction sought with a large enough effect; inconclusive = small, poorly fitted or top-dose-only effect, or another doubt; inactive = no such curve, though single readings can be large; an effect the other way counts as inactive or inconclusive. Potency is the fitted concentration of half-maximal effect.

SMILES	Tau filament bind	HEK293 cAMP ctrl	CRE-bla Fsk	ERK AVP inh	TSHR ag
FC(F)(F)c1cnc(Nc2ccc(N3CCOCC3)cc2)c(Cl)c1	32µM*	-33%	1%	-25%	?
COc1ccccc1CNc1ncnc2ccc(-c3ccccc3OC)cc12	397%	20%	?	20µM*	13µM*
COc1ccccc1-c1ccc2ncnc(NCCNC(C)=O)c2c1	2%	?	3%	18%	?
CCN(CC)CCN1C(=O)c2oc3ccccc3c(=O)c2C1c1cccc(Br)c1 (stereo not given)	25µM*	9%	-14%	-8%	4%
C=CCN1C(=O)/C(=C2/Sc3ccccc3N2CCCS(=O)(=O)O)SC1=S	99%	-14%	24%	-23%	-7%
Cc1ccc(OCC(=O)Nc2ccc3c(c2)nc(CCN2CCOCC2)n3C)cc1	1%	25µM*	?	-3%	?
O=C(O)c1ccc(F)c(S(=O)(=O)Nc2cccc(F)c2)c1	nt	-14%	nt	nt	-6%
CSc1nc(N)nc(SC2C=CCCC2)c1C#N (stereo not given)	128%	?	13µM*	-11%	?
COCCn1c(=O)cnc2cnc(N3CCN(C)CC3)nc21	8%	7%	-5%	-6%	0%
Cc1ccc2nc(N3CCN(C)CC3)c(C#N)cc2c1	15%	?	6%	-16%	?
O=C(NCCNC(=O)C(c1ccccc1)c1ccccc1)c1ccco1	13%	?	-8%	0%	?
CCOC(=O)c1ccc2ncc(C(=O)OCC)c(NCc3ccco3)c2c1	-10%	25µM*	21%	5%	?
COc1ccc(O[C@H]2C=C[C@@H](c3ccccc3)O[C@H]2COC(=O)CC/C(C)=N\O[C@@H](C)c2cc(-c3c(C)cc(C)cc3C)no2)cc1	nt	1%[11.4 µM]	nt	6%[11.5 µM]	10%[11.4 µM]
COc1cc(CNc2ccc(C)c(C)c2)cc(OC)c1OC	?	?	6%	40µM*	?
Cc1cc(C)nc(Sc2nc(C)nc3c2oc2ccccc23)n1	-1%	3%	2%	-22%	12%
Cc1cccn2cc(CCNS(=O)(=O)c3ccc4c(c3)OCCO4)nc12	0%	?	10µM*	nt	?
C=C(C)CSc1nnc(-c2cccc(S(=O)(=O)N(C)C)c2)n1-c1cc(OC)ccc1OC	4%	13µM*	?	-24%	?
c1ccc(CN2CCN(c3nc4ccccc4n4cnnc34)CC2)cc1	49%	15%	13µM*	-16%	23%
CCN(CC)CCNC(=O)c1ccc(Cc2nc3ccccc3[nH]2)cc1	nt	-18%	nt	nt	16%
Cc1ccc(C(c2nnnn2CCc2ccccc2)N2CCSCC2)cc1 (stereo not given)	-3%	20µM*	-1%	0%	?
COc1ccc(Oc2ncc3nc(-c4cccs4)c(=O)n(CCC#N)c3n2)cc1	44%	3%[2.29 µM]	?	-20%	-10%
O=c1c(CCc2ccccc2)nc2cnc(N3CCOCC3)nc2n1-c1ccccc1	54%	?	7.9µM*	16%	?
COc1ccc(CCCO[C@@H](Cn2ccnc2)c2ccc(OC)cc2)cc1	?	32µM*	?	?	?
CCOc1ccc(C(=O)NCCCn2ccnc2)cc1	1%	-1%	0%	-3%	3%
CCOC(=O)C1CCCN(C(=O)c2cc3c(-c4cccc(OC)c4)nn(C)c3s2)C1 (stereo not given)	22%	16%	3.2µM*	11%	nt
SMILES	Tau filament bind	HEK293 cAMP ctrl	CRE-bla Fsk	ERK AVP inh	TSHR ag
C[C@@H](/C=C\c1cccc(Oc2ccc(F)cc2)c1)N(O)C(N)=O	?	15%	?	?	21%
COc1cccc(NC(=O)c2ccccc2-c2nc(-c3ccc(F)cc3)no2)c1	58%	32µM*	13%	-2%	?
Cc1ccc2c(c1)[nH]c1c(N3CCN(Cc4ccccc4)CC3)ncnc12	15%	?	?	16µM*	?
CC(=O)C[C@H](c1ccc([N+](=O)[O-])cc1)c1c(O)c2ccccc2oc1=O	0%[25.6 µM]	-3%[25.6 µM]	-3%[17.1 µM]	-6%[25.7 µM]	-7%[25.6 µM]
NCCC[C@@H](CC(=O)N[C@@H]1CCNC[C@H]1C(=O)N[C@H](CC(=O)N[C@@H](CCC(=O)O)CC(=O)O)Cc1c[nH]c2ccccc12)NC(=O)C[C@H](CO)NC(=O)[C@@H]1CNCC[C@H]1N	-13%	11%	-11%	nt	9%
O=C(Cn1nc(C(F)(F)F)c2c1CCCC2)Nc1ccc2c(c1)OCO2	-8%	10%	?	12%	2%
CCc1nnc(NC(=O)CSc2nnc3c4ccccc4n(C)c3n2)s1	3%	16%	-3%	-1%	8%
COC(=O)c1ccc(CSc2nc3c(c(=O)n2-c2ccccc2)SCC3)o1	-12%	-4%	?	nt	-5%
CN(C)c1ccc(/C(=N\O)C(F)(F)F)cc1	-12%[11.4 µM]	1%[11.4 µM]	?	-4%	4%[11.4 µM]
CN(C)c1ccc(NC(=O)CCCc2ccccc2)cc1	20µM*	-10%	?	20µM*	-17%
O=c1cnc2cncnc2n1Cc1ccccc1	-10%	16%	?	-22%	25µM*
COC(=O)[C@@]1(Cc2ccc(OC)cc2)[C@H]2c3cc(C(=O)N(C)C)n(CCF)c3C[C@H]2CN1C(=O)c1ccccc1	-2%	?	?	-8%	?
O=c1cnc2cncnc2n1Cc1ccccc1Cl	1%	9%[0.457 µM]	?	19%	32µM*
COc1ccc(N2CCN(C(c3cccs3)C(C)NS(=O)(=O)c3ccccc3)CC2)cc1 (stereo not given)	16µM*	0%	-8%	-30%	-7%
Cc1ccc(Cl)cc1N1CCN(Cc2nnnn2Cc2ccco2)CC1	13%	7.9µM*	4%	31%	?
c1ccc(-c2nn3c(-c4ccncc4)nnc3s2)nc1	13µM*	7%	?	?	28%
Cc1nc(N2CCOCC2)c2cc(-c3ccccc3)sc2n1	47%	25µM*	?	16µM*	?
Cc1cccc2sc(NC(=O)CNS(=O)(=O)c3ccc(Br)s3)nc12	-1%	4%	?	20µM*	1%
O=c1cnc2cnc(Oc3ccccc3)nc2n1CCc1ccccc1	-3%	1.6µM*	?	-11%	?
CCCNC(=O)OC[C@H]1O[C@@H](CCO/N=C\[C@@H](NS(=O)(=O)c2ccc(C)cc2)[C@H](C)/C=C\CC(=O)OC)C=C[C@@H]1Oc1ccc(OC)cc1	nt	13%[11.4 µM]	nt	5%[11.5 µM]	0%[11.4 µM]
CC1CCCCN1CCCNC(=O)c1ccc(Cc2nc3ccccc3[nH]2)cc1 (stereo not given)	nt	-21%	nt	nt	-4%
CC(C)COC(=O)c1cc(-c2ccc(/C=N/n3cnnc3)o2)ccc1Cl	25µM*	1%	6%	-22%	3%
COC(=O)Cc1ccc(NC(=O)c2ccc(Br)o2)cc1	-5%	1%	?	-15%	-3%
